{"source": "ChEMBL document CHEMBL1201862", "about": "“PubChem BioAssay data set” (2004)", "note": "The whole screen tested about 400,000 compounds, of which about 2,100 (0.53%) were called active. Not shown: some 14% with an inconclusive outcome. How the calls were made is not given here. The sample as a whole holds a higher share of actives than the screen did."}
{"target": "Ataxin-2 (Homo sapiens) (UniProt Q99700)", "sequence (Q99700 whole entry)": "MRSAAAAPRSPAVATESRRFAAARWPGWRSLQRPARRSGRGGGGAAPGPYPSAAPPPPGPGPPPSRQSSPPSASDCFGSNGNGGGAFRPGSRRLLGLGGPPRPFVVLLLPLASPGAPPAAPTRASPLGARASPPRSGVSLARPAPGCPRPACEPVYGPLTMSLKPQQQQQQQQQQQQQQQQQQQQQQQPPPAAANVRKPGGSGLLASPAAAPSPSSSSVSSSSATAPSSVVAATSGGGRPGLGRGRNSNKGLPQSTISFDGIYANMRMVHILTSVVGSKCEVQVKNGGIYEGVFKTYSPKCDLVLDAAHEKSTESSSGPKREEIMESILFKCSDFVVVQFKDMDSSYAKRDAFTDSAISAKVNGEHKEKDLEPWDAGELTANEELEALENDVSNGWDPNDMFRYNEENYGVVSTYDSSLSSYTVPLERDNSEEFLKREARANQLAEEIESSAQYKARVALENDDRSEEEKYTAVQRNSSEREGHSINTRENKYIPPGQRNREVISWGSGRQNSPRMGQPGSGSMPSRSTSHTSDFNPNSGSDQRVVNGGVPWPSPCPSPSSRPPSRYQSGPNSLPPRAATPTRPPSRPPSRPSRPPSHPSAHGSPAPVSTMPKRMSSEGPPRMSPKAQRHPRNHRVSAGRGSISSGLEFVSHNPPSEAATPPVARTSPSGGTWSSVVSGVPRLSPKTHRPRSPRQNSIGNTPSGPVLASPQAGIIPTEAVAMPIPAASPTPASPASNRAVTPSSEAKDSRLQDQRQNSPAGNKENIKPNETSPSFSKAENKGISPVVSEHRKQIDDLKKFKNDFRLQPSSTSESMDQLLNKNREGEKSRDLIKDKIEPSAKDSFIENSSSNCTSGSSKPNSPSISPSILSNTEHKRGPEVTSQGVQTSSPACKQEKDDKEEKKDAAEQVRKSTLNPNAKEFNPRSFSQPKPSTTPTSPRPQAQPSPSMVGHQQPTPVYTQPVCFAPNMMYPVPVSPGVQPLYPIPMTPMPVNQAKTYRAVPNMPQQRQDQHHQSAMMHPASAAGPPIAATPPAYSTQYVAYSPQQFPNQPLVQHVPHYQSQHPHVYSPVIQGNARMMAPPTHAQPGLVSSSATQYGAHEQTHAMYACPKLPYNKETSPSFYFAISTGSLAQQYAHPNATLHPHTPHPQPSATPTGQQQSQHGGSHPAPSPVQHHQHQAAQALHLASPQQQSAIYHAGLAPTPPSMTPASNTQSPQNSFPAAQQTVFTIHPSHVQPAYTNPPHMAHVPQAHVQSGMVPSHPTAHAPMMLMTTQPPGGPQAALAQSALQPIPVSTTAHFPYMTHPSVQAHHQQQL", "assay": "qHTS for Inhibitors of ATXN expression.", "format": "functional"}
{"smiles": "Cc1ccc(/C=C/C(=O)c2ccc(N3CCOCC3)cc2)s1", "Potency": "inactive"}
{"smiles": "CCOc1cc(C(=O)O)ccc1OCCOc1ccccc1", "Potency": "inactive"}
{"smiles": "O=C(NCc1ccc2c(c1)OCO2)c1nc(Cn2ccc([N+](=O)[O-])n2)no1", "Potency": "inactive"}
{"smiles": "O=C1CSC(c2cccc([N+](=O)[O-])c2)N1C1CC2CCC1C2", "note": "(stereo not given)", "Potency": "inactive"}
{"smiles": "O=C(O)C(=O)/C(=C\\c1cccc(Cl)c1)c1ccc2ccccc2n1", "Potency": "inactive"}
{"smiles": "CCOC(=O)c1cc2c(=O)n3ccccc3nc2n(CCCOC)/c1=N\\C(=O)c1ccncc1", "Potency": "inactive"}
{"smiles": "O=C1/C(=C/NCc2ccccn2)c2ccccc2C(=O)N1c1ccccc1", "Potency": "inactive"}
{"smiles": "C=CCc1cc(/C=C2\\C(=N)N3N=C(CC(=O)N4CCOCC4)SC3=NC2=O)cc(OC)c1O", "Potency": "inactive"}
{"smiles": "Cc1cc(Cl)cc(C)c1OCC(=O)NC1CCCCCC1", "Potency": "inactive"}
{"smiles": "CCC(=C(c1ccc(OC)cc1)c1ccc(OC)cc1)c1cn(CC(O)CN(CCO)CCO)c2ccccc12", "note": "(stereo not given)", "Potency": "39.8 µM (active)"}
{"smiles": "Cc1ccc(N2C(=O)c3[nH]nc(-c4ccc(Cl)cc4)c3C2c2ccc(F)cc2)cc1", "note": "(stereo not given)", "Potency": "39.8 µM (active)"}
{"smiles": "CCC(CC)C(=O)N(C)c1c(C)nc2c(OCCC3CCCCC3)cccn12", "Potency": "31.6 µM (active)"}
{"smiles": "CCCCCCOc1ccc(/C=c2\\s/c(=C(/C#N)C(=O)NCc3ccco3)n(-c3ccccc3)c2=O)cc1", "Potency": "inactive"}
{"smiles": "OCCCNc1nc(-c2ccccc2)c2cc(Cl)ccc2n1", "Potency": "inactive"}
{"smiles": "Cc1cc(C(=O)COC(=O)[C@H](C)NC(=O)c2ccco2)c(C)n1Cc1ccco1", "Potency": "inactive"}
{"smiles": "Cc1sc(NC(=O)/C=C/c2ccco2)c(C(=O)OC(C)C)c1C", "Potency": "inactive"}
{"smiles": "CC(C)(C)c1cc(C(c2cccnc2)N2CCN(CCO)CC2)cc(C(C)(C)C)c1O", "note": "(stereo not given)", "Potency": "25.1 µM (active)"}
{"smiles": "Cc1onc(-c2ccccc2Cl)c1C(=O)Nc1cc(=O)n(C)c(=O)n1C", "Potency": "inactive"}
{"smiles": "C=CCN1CCN(C(=O)CSc2ccccc2)CC1", "Potency": "inactive"}
{"smiles": "CNc1ccc2c3c(cccc13)C(=O)N(C)C2=O", "Potency": "inactive"}
{"smiles": "Cc1nc(NCC2CC2)c2nnn(Cc3ccccc3)c2n1", "Potency": "inactive"}
{"smiles": "CC(=O)Nc1ccc(C2=NN(c3ccccc3)C(c3cccs3)C2)cc1", "note": "(stereo not given)", "Potency": "inactive"}
{"smiles": "Cc1cc(C)c2ccc(N)nc2c1O", "Potency": "39.8 µM (active)"}
{"smiles": "O=C(Nc1cc(Cl)ccc1O)C1CC(c2ccccc2O)=NO1", "note": "(stereo not given)", "Potency": "inactive"}
{"smiles": "COc1ccccc1CNc1nc(NCC2CC2)nc2ccsc12", "Potency": "15.8 µM (active)"}
{"smiles": "CCn1c(/C=C/c2cc[n+](C)cc2)nc2ccccc21", "Potency": "inactive"}
{"smiles": "COc1cccc(-c2sc3ccccc3c2-c2ccc(OCCN(C)C)cc2)c1", "Potency": "28.2 µM (active)"}
{"smiles": "COc1ccc(C2NS(=O)(=O)N=C2N)cc1", "note": "(stereo not given)", "Potency": "inactive"}
{"smiles": "Cc1ccccc1C(=O)Nc1cc(C(F)(F)F)ccc1-n1cncn1", "Potency": "inactive"}
{"smiles": "O=C(NCc1ccccc1Cl)[C@H]1CCCN1C(=O)[C@H]1CCCN1C(=O)c1cccc2ccccc12", "Potency": "10 µM (active)"}
{"smiles": "CC(C)C[C@@H](COCc1ccc(Cl)cc1)N1CCN(C(=O)c2ccc(C(F)(F)F)cc2)CCC1=O", "Potency": "31.6 µM (active)"}
{"smiles": "O/C(=C\\c1nc2ccccc2nc1O)c1cccs1", "Potency": "inactive"}
{"smiles": "O=C(O)c1cc([N+](=O)[O-])ccc1-c1ccc([N+](=O)[O-])cc1C(=O)O", "Potency": "inactive"}
{"smiles": "Cc1ccc2nc3c(cc(C(=O)NCC4CCCO4)c(=N)n3CC3CCCO3)c(=O)n2c1", "note": "(stereo not given)", "Potency": "inactive"}
{"smiles": "CN(CC(=O)Nc1cccc(C(F)(F)F)c1)S(=O)(=O)c1ccc2[nH]c3c(c2c1)CCCC3", "Potency": "35.5 µM (active)"}
{"smiles": "COc1ccc(CCNC(=O)c2ccc(CSc3ccccc3)o2)cc1", "Potency": "inactive"}
{"smiles": "COc1cccc(S(=O)(=O)N(C)C[C@@H]2OCc3cnnn3CCCC(=O)N([C@@H](C)CO)C[C@H]2C)c1", "Potency": "inactive"}
{"smiles": "c1cn2c(NC3CCCCC3)c(-c3ccc(SC4CCCCC4)cc3)nc2cn1", "Potency": "inactive"}
{"smiles": "C=CC[C@@H](CC(=O)N[C@@H](CO)Cc1ccccc1)C(=O)N[C@H](COC(=O)[C@@H](CC=C)CC(=O)OC(C)(C)C)Cc1c[nH]c2ccccc12", "Potency": "28.2 µM (active)"}
{"smiles": "CCOC(=O)/C(=C\\C=C1/Sc2cc(OCC)c(OCC)cc2N1CC)C(C)=O", "Potency": "inactive"}
{"smiles": "CCOc1ccc(CNCc2c(C(=O)O)n(Cc3ccc(C)cc3)c3cc(C)ccc23)cc1", "Potency": "25.1 µM (active)"}
{"smiles": "C=CCOc1ccc(C2C(C(=O)c3ccco3)=C(O)C(=O)N2c2nnc(C)s2)cc1", "note": "(stereo not given)", "Potency": "inactive"}
{"smiles": "CC(=O)c1ccc(NC(=O)CCCN2C(=O)/C(=C/C(C)=C/c3ccccc3)SC2=S)cc1", "Potency": "25.1 µM (active)"}
{"smiles": "CC1CC(C)CN(C(=O)CCc2ccccc2)C1", "note": "(stereo not given)", "Potency": "inactive"}
{"smiles": "Nc1c(C(=O)Nc2ccccc2)sc2nc(N3CCOCC3)c3c(c12)CCCC3", "Potency": "inactive"}
{"smiles": "COCc1c(C(=O)N/N=C/c2c[nH]c3ccccc23)nnn1-c1nonc1N", "Potency": "inactive"}
{"smiles": "CCOc1ccc(NC(=O)COc2ccc(C(=O)NCCc3ccccc3)cc2)cc1", "Potency": "inactive"}
{"smiles": "Cc1ccc(-c2ccc(S(=O)(=O)Nc3cccnc3)cc2)cc1", "Potency": "inactive"}
{"smiles": "CCn1c(=N)c(C(=O)NCc2ccccc2)cc2c(=O)n3cccc(C)c3nc21", "Potency": "inactive"}
{"smiles": "O=C(O)c1cc2ccc(O)cc2oc1=O", "Potency": "inactive"}
{"smiles": "COc1ccc(Br)cc1CN1CCN(c2ncccn2)CC1", "Potency": "inactive"}
{"smiles": "O=[N+]([O-])c1cc(S(=O)(=O)N2CCCCCC2)ccc1Cl", "Potency": "42.3 µM (active)"}
{"smiles": "CCc1ccccc1S(=O)(=O)Cc1ccc(C(=O)NCCc2ccc(Cl)cc2)o1", "Potency": "25.1 µM (active)"}
{"smiles": "Cc1ccc(NC(=O)COC(=O)CSC(=S)N2CCOCC2)cc1", "Potency": "inactive"}
{"smiles": "c1ccc(CN2CCC(Nc3nc(-c4cccs4)nc4ccccc34)CC2)cc1", "Potency": "31.6 µM (active)"}
{"smiles": "CCn1nc(NC(=O)c2cccs2)c2cc3ccccc3nc21", "Potency": "inactive"}
{"smiles": "Cc1cc(Sc2ccc([N+](=O)[O-])cn2)ccc1Br", "Potency": "inactive"}
{"smiles": "Cc1ccc(Sc2nc(C)c([N+](=O)[O-])c(C)c2C#N)cc1", "Potency": "inactive"}
{"smiles": "CC(C)C[C@H](NC(=O)c1[nH]cnc1C(=O)N1CCN(C(=O)OC(C)(C)C)CC1)C(=O)OCc1ccccc1", "Potency": "35.5 µM (active)"}
{"smiles": "CC1(C)C2CC=C(/C=N/NC(=S)NCCc3ccccc3)C1C2", "note": "(stereo not given)", "Potency": "inactive"}
{"smiles": "O=[N+]([O-])c1ccc(/C=N/n2cnc3ccccc32)s1", "Potency": "22.4 µM (active)"}
{"smiles": "O=C(NCC1CCCCC1)C1(CC2CC(c3cccc(Br)c3)=NO2)CCNCC1", "note": "(stereo not given)", "Potency": "35.5 µM (active)"}
{"smiles": "Cc1cccn2c(=O)c3cc(C#N)/c(=N\\C(=O)c4ccccc4)n(Cc4ccco4)c3nc12", "Potency": "inactive"}
{"smiles": "COc1ccccc1NC(=O)c1sc2nc(C)cc(C)c2c1N", "Potency": "inactive"}
{"smiles": "Cc1ccc(S(=O)(=O)c2cc3c(=O)n4ccccc4nc3n(Cc3ccco3)c2=N)cc1", "Potency": "inactive"}
